Test results reported in PubChem BioAssay AID686979 (National Center for Advancing Translational Sciences (NCATS), 2013).
Where “and” joins values, the source holds several entries; their conditions need not be identical. Identical values can stand only once. Among all 420,000 compounds or so, about 50,000 (12%) were called active. Inconclusive results (about 26%) are left out. The call rests on the fitted dose curve; in most records, active means well fitted inhibition curve with a large enough effect; inconclusive means small, poorly fitted or top-dose-only effect; inactive means flat fitted curve, though single readings scatter. Shown is part of a subset that was picked to be rich in actives. A structure can be active in one record and inactive in another.

Experiment: qHTS for Inhibitors of human tyrosyl-DNA phosphodiesterase 1 (TDP1): qHTS in cells in presence of CPT; further: nearly all actives have a fitted effect of over 55% in size
Conditions: chicken DT40 Tdp1-/-;hTDP1 cells + 20 nM CPT, ATP luminescence, 48 h; series mostly up to 46.2 µM; activity change, negative = growth inhibition: at the top concentration
Excerpt: Human tyrosyl-DNA phosphodiesterase 1 (TDP1) is a novel repair gene, and we propose to use it as a new target for anticancer drug development. TDP1 is not an essential protein, but under treatment with topoisomerase I poison (camptothecin: CPT), TDP1 works as a critical factor for cell survival. To directly identify novel TDP1 inhibitors active in a cellular environment, we have knocked-out the Tdp1 gene in chicken DT40 cells (Tdp1-/-) and generated a complemented counterpart cells that contains a stable transfection of the human TDP1 gene (Tdp1-/-;hTDP1 cells). For the primary screen, Tdp1-/-;hTDP1 cells will be exposed to small molecules in the presence or absence of CPT, and their growth kinetics will be evaluated after 48 hours by measuring ATP activity. […] The hit compounds will then be evaluated in the presence or absence of CPT using Tdp1-/- cells. […] In tertiary assays, biochemical gel-based assays will be used to assess whether the hit compounds specifically target TDP1. To this end, we have screened this cell line against the MLSMR in two primary screens. In one screen we add CPT and in the other we screen in the absence of CPT; this AID represents the screen where CPT was present. NIH Chemical Genomics Center [NCGC] NIH Molecular Libraries Probe Centers Network [MLPCN] MLPCN Grant: MH095538 Assay Submitter (PI): Yves Pommier, NCI
DT40-hTDP1 cells with 20 nM Camptothecin (add 20 microL of 1 mM CPT stock in 1 L of cell culture medium) were dispensed at 400 cells/5microL/well in tissue culture treated 1536-well white wall/solid bottom assay plates (Greiner Bio-One North America, NC, U.S.A.) using a Multidrop Combi 8 channel dispenser (Thermo Fisher, Waltham, MA, USA). 23 nL compounds and controls were transferred using the pin tool (Kalypsys, San Diego, CA, USA) to the assay plates. The assay plates were then incubated at 37 masculineC for a minimum 48 hr. Three microL of Cell Titer Glo solution was added to the plates and incubated at RT in dark for 30 min. Luminescence was read using ViewLux (Perkin Elmer) with 1 sec exposure slow speed, high gain and 2x binning.
On the % scale 0 is the no-effect control and ±100 the full control effect; potency means the concentration at half of the fitted maximal effect.

For `C[C@H](C(=O)CC(=O)OC(C)(C)C)[C@H](O)c1ccc(C(F)(F)F)cc1`, which “activity change, negative = growth inhibition” value is on record?
The value was -20.8% (inactive).

For `COc1ccc(C(CCNCc2ccccc2F)c2ccc(F)cc2)cc1` (configuration not stated), which Potency is on record?
Its Potency is 16.4 µM (active).

For `COc1ccc(-c2nc(SCC(=O)N3CCOCC3)n[nH]2)cc1`, which “activity change, negative = growth inhibition” value is on record?
Its value is -6.79% (inactive).

For `O=C(O)/C=C/C(=O)Nc1ccc(F)cc1F`, which Potency is on record?
The Potency was “inactive”.

With `CC1CCN(C(=O)c2cccc(S(=O)(=O)N3CCCc4ccccc43)c2)CC1` as the molecule, how does the Potency read?
The Potency was 16.4 µM (active).

For `O=C(O)/C=C/c1ccc(S(=O)(=O)N2CCCCCC2)cc1`, which “activity change, negative = growth inhibition” value is on record?
The value was 9.25% (inactive).

With `O=c1cc(-c2ccccc2)nc(N2CCCCC2)[nH]1` as the molecule, how does the “activity change, negative = growth inhibition” value read?
Its value is -25.1% (inactive).

For `O=C(O)CSc1nnc(-c2ccc3c(c2)OCO3)n1-c1ccccc1`, which “activity change, negative = growth inhibition” value is on record?
The value was 0.195% (inactive).

With `Cc1cc(OC(=O)c2ccc(OC(C)C)cc2)c([N+](=O)[O-])c(=O)[nH]1` as the molecule, how does the “activity change, negative = growth inhibition” value read?
Its value is -2.01% (inactive).

With `Clc1ccc(Nc2ncnc3c2nnn3Cc2ccccc2)cc1` as the molecule, how does the “activity change, negative = growth inhibition” value read?
Its value is -12.7% (inactive).

With `Cc1cc(NC(=O)CN2C(=O)NC(C)(CCc3ccccc3)C2=O)no1` (configuration not stated) as the molecule, how does the “activity change, negative = growth inhibition” value read?
The value was 12.3% (inactive).

Which Potency does the source give for `Cc1ccc(C(=O)NCCSc2c(C)[nH]c3ccccc23)cc1C` here?
The Potency was 18.4 µM (active).

Which “activity change, negative = growth inhibition” value does the source give for `CCOC(=O)C1CCCN(C(=O)Cn2ncc3c(=O)oc4ccc(C)cc4c32)C1` (configuration not stated) here?
The value was -12.6% (inactive).

Which “activity change, negative = growth inhibition” value does the source give for `CC1CN(C(=O)c2cccc(NS(=O)(=O)c3ccc(Br)cc3)c2)CC(C)O1` (configuration not stated) here?
The value was -18.9% (inactive).

For `CC(Cc1ccccc1)C(=O)N(C)Cc1ccccc1` (configuration not stated), which “activity change, negative = growth inhibition” value is on record?
Its value is -28.3% (inactive).

With `NC(=O)C1CCN(CC(O)CSc2ccc(F)cc2)CC1` (configuration not stated) as the molecule, how does the “activity change, negative = growth inhibition” value read?
The value was 5.2% (inactive).

For `O=C(c1ccc(Br)cc1)N(Cc1cccs1)c1ccc(F)cc1`, which “activity change, negative = growth inhibition” value is on record?
The value was -0.898% (inactive).

With `Clc1cc(NC2CCCCC2)ncn1` as the molecule, how does the “activity change, negative = growth inhibition” value read?
The value was -0.0944% (inactive).

With `O=C(NCc1cccc(Cl)c1)C1CCN(c2nnc(N3CCCC3=O)s2)CC1` as the molecule, how does the “activity change, negative = growth inhibition” value read?
Its value is -13.8% (inactive).

With `C[C@]12c3[nH]c4ccc(Cl)cc4c3CCN1C(=O)[C@@H](CC(=O)NCCCn1ccnc1)C[C@@H]2C(=O)N1CCOCC1` as the molecule, how does the “activity change, negative = growth inhibition” value read?
Its value is -15.4% (inactive).

For `O=C(COCc1cc(-c2ccc3c(c2)OCO3)on1)N1CCN(c2cccc(Cl)c2)CC1`, which Potency is on record?
Its Potency is “inactive and 18.4 µM (active)”.

With `NC(=O)Cc1nc2scc(-c3ccc(Cl)cc3)c2c(=O)[nH]1` as the molecule, how does the “activity change, negative = growth inhibition” value read?
Its value is -7.61% (inactive).

With `CCOc1ccc(NC(=O)c2ccc(CSc3nnnn3C)cc2)cc1` as the molecule, how does the “activity change, negative = growth inhibition” value read?
Its value is -9.3% (inactive).

For `Cc1ccccc1CCNC(=O)C1CCC(=O)N(Cc2ccc(Cl)cc2)C1` (configuration not stated), which “activity change, negative = growth inhibition” value is on record?
Its value is -27.1% (inactive).

Which “activity change, negative = growth inhibition” value does the source give for `CN(C)C(=O)Cn1c(=O)n(S(=O)(=O)c2ccccc2)c2ccccc21` here?
Its value is 33.8% (inactive).

For `CCOC(=O)N1CCN(CCC(=O)Nc2ccccc2)CC1`, which “activity change, negative = growth inhibition” value is on record?
Its value is -6.11% (inactive).

Which “activity change, negative = growth inhibition” value does the source give for `COc1ccccc1C(=O)Nn1cnnc1` here?
Its value is 21.2% (inactive).

For `COC(=O)c1ccc(/C=C/c2c(-c3ccc(OC)cc3)sc3ccccc23)cc1`, which Potency is on record?
The Potency was 14.6 µM (active).

Which “activity change, negative = growth inhibition” value does the source give for `COc1ccc(C(=O)Nc2ccc(N3CCC(C)CC3)cc2)cc1Br` here?
Its value is 8.77% (inactive).

Which “activity change, negative = growth inhibition” value does the source give for `Cc1ccc(S(=O)(=O)N(CC(=O)NCc2ccco2)c2ccccc2C)cc1` here?
Its value is -7.69% (inactive).

For `Cc1cc(NC(=O)CSc2nc(=O)cc(N)n2-c2ccc(F)cc2)no1`, which “activity change, negative = growth inhibition” value is on record?
The value was 12.2% (inactive).

Which “activity change, negative = growth inhibition” value does the source give for `CC1(C)Cc2c(sc3nc4n(c(=N)c23)CCCCC4)CO1` here?
The value was -7.87% (inactive).

With `COc1ccc(CNC(=O)Cn2nnc(-c3ccc(S(C)(=O)=O)cc3)n2)cc1` as the molecule, how does the “activity change, negative = growth inhibition” value read?
Its value is 1.87% (inactive).

With `COc1ccc(NC(=O)CN(C)CC(=O)Nc2cccc(C(F)(F)F)c2)cc1` as the molecule, how does the “activity change, negative = growth inhibition” value read?
Its value is -4% (inactive).

With `N/C(=N\OC(=O)N1c2ccccc2Sc2ccccc21)c1ccc(Br)cc1` as the molecule, how does the Potency read?
Its Potency is 20.6 µM (active).

With `COc1ccc(CCn2c3c(c(=O)[nH]c2=S)CN(C(C)C)CN3)cc1OC` as the molecule, how does the “activity change, negative = growth inhibition” value read?
The value was -13% (inactive).

With `CN(Cc1c(F)cccc1Cl)C(=O)COC(=O)Cn1cnc2ccccc2c1=O` as the molecule, how does the “activity change, negative = growth inhibition” value read?
Its value is 6.46% (inactive).

With `CCN1C[C@@H]2[C@@H]3C(=O)N(Cc4ccccc4)C(=O)[C@@H]3[C@](C)(C1=O)N2C(=O)c1ccc(C(C)(C)C)cc1` as the molecule, how does the “activity change, negative = growth inhibition” value read?
Its value is -20.1% (inactive).

For `CCC(=O)c1ccc(OCC(=O)OCC(=O)NC2CCCCCC2)cc1`, which “activity change, negative = growth inhibition” value is on record?
The value was -25.7% (inactive).

With `O=S(O)CNc1ccc(S(=O)(=O)c2ccc(NCS(=O)O)cc2)cc1` as the molecule, how does the “activity change, negative = growth inhibition” value read?
Its value is 7.21% (inactive).

Which Potency does the source give for `Cc1ccc(C)c(N2CCN(S(=O)(=O)c3ccc4c(c3)C(C(C)C)C(=O)N4)CC2)c1` (configuration not stated) here?
The Potency was 20.6 µM (active).

For `Cc1nc(=O)c(-c2ccccc2)c(C)n1-c1ccc(Br)cc1`, which “activity change, negative = growth inhibition” value is on record?
The value was -15.6% (inactive).

With `O=C(c1cc(Cl)cc(Cl)c1)N1CCC(=O)N(C(COCc2ccccc2)Cc2ccccc2)CC1` (configuration not stated) as the molecule, how does the Potency read?
The Potency was 13 µM (active).

For `O=C(O)Cc1ccc(NCc2ccccc2Cl)cc1`, which “activity change, negative = growth inhibition” value is on record?
The value was -0.43% (inactive).

With `CCCCCc1c(-c2ccc(OC)c(OC)c2)ncn1CCc1ccccc1OC` as the molecule, how does the Potency read?
Its Potency is 2.31 µM (active).

For `Cc1cc(F)ccc1S(=O)(=O)Nc1ncnc2scc(-c3ccc(F)cc3)c12`, which “activity change, negative = growth inhibition” value is on record?
Its value is 19.5% (inactive).

Which “activity change, negative = growth inhibition” value does the source give for `COc1ccccc1C(C)NC(=O)Cc1ccsc1` (configuration not stated) here?
Its value is -5.69% (inactive).

Which Potency does the source give for `COc1cc2c(cc1OC)CN(C(=O)c1cc(S(=O)(=O)N3CCCCC3)ccc1Cl)CC2` here?
The Potency was 20.6 µM (active).

Which “activity change, negative = growth inhibition” value does the source give for `CCCCn1c(N)c(N(CCOC)C(=O)c2cccc(S(=O)(=O)N3CCCCC3)c2)c(=O)[nH]c1=O` here?
Its value is -2.83% (inactive).

With `Cc1noc(C)c1S(=O)(=O)Nc1cc(C(F)(F)F)ccc1N1CCOCC1` as the molecule, how does the “activity change, negative = growth inhibition” value read?
The value was -29% (inactive).

For `O=C(COC(=O)c1ccccn1)NNC(=O)c1ccc([N+](=O)[O-])cc1`, which “activity change, negative = growth inhibition” value is on record?
Its value is 6.48% (inactive).

Which “activity change, negative = growth inhibition” value does the source give for `O=C(COC(=O)c1ccc(O)cc1O)c1ccc2c(c1)OCCO2` here?
The value was -7.19% (inactive).
